# Data taken from PubChem BioAssay (Tox21).
# Where “and” joins values, the source holds several entries; their conditions need not be identical. Equal values may be shown once. Records with an inconclusive call do not appear. Where a call stands in place of a potency, no number is given. The source holds several records for some structures; these can differ, active in one and inactive in another. Calls of active or inactive are those of the source. Unless noted, calls follow the shape of the dose curve; as a rule, active = well fitted curve in the direction sought with a large enough effect in the repeat runs; inconclusive = weak or mixed curves; inactive = no such curve, though single readings can be large; an effect the other way counts as inactive or inconclusive.
# What was measured:
# [1] = qHTS assay to identify small molecule agonists of the peroxisome proliferator-activated receptor delta (PPARd) signaling pathway - cell viability counter screen (AID 743211); also: nearly all actives have a fitted effect of over 55% in size; also: potency is read from the fitted curve at half-maximal effect
# In short: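 qHTS cell viability: PPARd-bla HEK293H; 17 h cpd, 37C; CellTiter-Glo, luminescence at 30 min RT.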
# [2] = qHTS assay to identify small molecule antagonists of the peroxisome proliferator-activated receptor delta (PPARd) signaling pathway - cell viability counter screen (AID 743213); also: nearly all actives have a fitted effect of over 50% in size; also: potency is read from the fitted curve at half-maximal effect
# In short: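 Cytotoxicity counter screen: CellTiter-Glo luminescence read 30 min after addition, in the same wells as the reporter assay. There, PPARd UAS-bla HEK293H cells (3000/well) were treated 17 h at 37 C with compound and 300 nM L165041.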
# [3] = qHTS assay to identify small molecule agonists of the farnesoid-X-receptor (FXR) signaling pathway - cell viability counter screen (AID 743218); also: nearly all actives have a fitted effect of over 45% in size; also: potency is read from the fitted curve at half-maximal effect
# In short: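 Parallel cytotoxicity test: compound-treated (16 h, 37 C) HEK 293T FXR-bla reporter cells were lysed with CellTiter-Glo and luminescence recorded.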
# [4] = qHTS assay to identify small molecule antagonists of the farnesoid-X-receptor (FXR) signaling pathway - cell viability counter screen (AID 743221; active = well fitted cell-killing curve with a large enough effect in the repeat runs, not every such curve was filed as active; also: nearly all actives have a fitted effect of over 50% in size; also: potency is read from the fitted curve at half-maximal effect)
# In short: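 After a 5 h settling period, FXR-bla HEK 293T cells receive compound and chenodeoxycholic acid (50 uM final) and incubate 16 h at 37 C; CellTiter-Glo luminescence, read after 30 min at room temperature, reports cell viability.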
# [5] = qHTS assay to identify small molecule agonists of the vitamin D receptor (VDR) signaling pathway - cell viability counter screen (AID 743224); also: nearly all actives have a fitted effect of over 50% in size; also: potency is read from the fitted curve at half-maximal effect
# In short: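 Plated VDR-bla cells (4 h, 37C) received compound, incubated 16 h, then LiveBLAzer substrate 2 h RT; CellTiter-Glo added afterwards, luminescence read at 30 min.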
# [6] = qHTS assay to identify small molecule antagonists of the vitamin D receptor (VDR) signaling pathway - cell viability counter screen (AID 743225); also: nearly all actives have a fitted effect of over 50% in size; also: potency is read from the fitted curve at half-maximal effect
# In short: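 Parallel cytotoxicity test: VDR-UAS-bla HEK 293T, 3 nM (final) 1-alpha,25-dihydroxyvitamin D3 with test compound, 16 h, 37C. Endpoint is CellTiter-Glo luminescence in the same wells.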
# [7] = qHTS assay to identify small molecule agonists of the NFkB signaling pathway - cell viability counter screen (AID 1159515; calls by dose curve; also: nearly all actives have a fitted effect of over 55% in size; also: potency is read from the fitted curve at half-maximal effect)
# In short: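 Using the same wells as the NFkB reporter read, ME-180 NFkB-bla cells given compounds for 5 hr were assessed for viability via CellTiter-Glo, with luminescence taken after a 30 min room-temperature incubation.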
# [8] = qHTS assay to identify small molecule agonists of the endoplasmic reticulum stress response signaling pathway - cell viability counter screen (AID 1159517; calls by dose curve)
# In short: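 HeLa cells carrying an ESRE-driven beta-lactamase reporter receive compound for 5 hr at 37 C. Cell viability is then gauged with CellTiter-Glo by luminescence, 30 min at room temperature.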
# [9] = qHTS assay to identify small molecule antagonists of the retinoid-related orphan receptor gamma (ROR-gamma) signaling pathway - cell viability counter screen (AID 1159520); also: nearly all actives have a fitted effect of over 50% in size; also: potency is read from the fitted curve at half-maximal effect
# In short: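 Cytotoxicity was read from cellular ATP (CellTiter-Glo luminescence) after 16 hr at 37 C with 1 uM doxycycline induction. The inducer was added 2 hr after compound transfer to Tet-on ROR gamma CHO cells.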
# [10] = qHTS assay to identify small molecule agonists of the AP-1 signaling pathway - cell viability counter screen (AID 1159525; calls by dose curve; also: nearly all actives have a fitted effect of over 55% in size; also: potency is read from the fitted curve at half-maximal effect)
# In short: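 Luminescent ATP readout (Cell Titer Glo, 30 min RT), normalised to DMSO and tetra n-octyl ammonium bromide controls. Cells were ME-180 AP-1-bla in 0.5% dialyzed FBS Opti-MEM, with a 5 h, 37 °C compound exposure.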
# [11] = biological target: Vitamin D3 receptor (Homo sapiens) (UniProt P11473); experiment: qHTS assay to identify small molecule antagonists of the vitamin D receptor (VDR) signaling pathway (AID 743223; active = well fitted inhibition curve with a large enough effect in the signal ratio in the repeat runs, not every such curve was filed as active; the % refers to the signal ratio)
# In short: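 Reporter line VDR-bla; stimulus 1alpha,25-(OH)2 vitamin D3, 3 nM final; compound co-addition, 16 h 37C/5% CO2; LiveBLAzer B/G substrate 2 h RT; fluorescence intensity.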
# [12] = biological target: Bile acid receptor (Homo sapiens) (UniProt Q96RI1); experiment: qHTS assay to identify small molecule agonists of the farnesoid-X-receptor (FXR) signaling pathway (AID 743220; active = well fitted activation curve with a large enough effect in the signal ratio in the repeat runs, not every such curve was filed as active; the % refers to the signal ratio)
# In short: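 Beta-lactamase reporter under UAS control in GeneBLAzer FXR HEK 293T cells (5000/well) measured with LiveBLAzer FRET substrate after 2 h at room temperature. Compound exposure lasted 16 h at 37C.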
# [13] = biological target: Vitamin D3 receptor (Homo sapiens) (UniProt P11473); experiment: qHTS assay to identify small molecule agonists of the vitamin D receptor (VDR) signaling pathway (AID 743222; calls by dose curve; also: potency is read from the fitted curve at half-maximal effect)
# In short: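 In VDR-bla cells, compound-induced beta-lactamase expression is quantified by FRET substrate fluorescence. Treatment lasts 16 h at 37C; substrate develops 2 h at room temperature.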
# [14] = qHTS assay to identify small molecule agonists of the AP-1 signaling pathway (AID 1159526; calls by dose curve)
# [15] = biological target: Retinoic acid receptor RXR-alpha (Homo sapiens) (UniProt P19793); experiment: qHTS assay to identify small molecule agonists of the RXR signaling pathway (AID 1159527; calls by dose curve; also: nearly all actives have a fitted effect of over 35% in size)
# In short: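 16 hr incubation of compound-treated RXR-alpha-UAS-bla HEK 293T cells (2% charcoal-stripped FBS, 37 C) preceded a 2 hr room-temperature LiveBLAzer FRET substrate step and blue/green fluorescence measurement.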
# [16] = biological target: Nuclear receptor ROR-gamma (Homo sapiens) (UniProt P51449); experiment: qHTS assay to identify small molecule antagonists of the retinoid-related orphan receptor gamma (ROR-gamma) signaling pathway (AID 1159521; also: nearly all actives have a fitted effect of over 50% in size; also: potency is read from the fitted curve at half-maximal effect)
# In short: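 Decreased RORE-driven luciferase luminescence indicates antagonism. Tet-on RORγ CHO cells received compound, then 1 uM final doxycycline 2 h later; signal read after 16 h incubation.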
# [17] = biological target: Peroxisome proliferator-activated receptor delta (Homo sapiens) (UniProt Q03181); experiment: qHTS assay to identify small molecule agonists of the peroxisome proliferator-activated receptor delta (PPARd) signaling pathway (AID 743212; calls by dose curve)
# In short: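 HEK293H PPARd-bla cells; 5 h preincubation 37 C/5% CO2; compound (DMSO) 37 C; LiveBLAzer B/G FRET substrate 2 h RT; fluorescence intensity.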
# [18] = biological target: Peroxisome proliferator-activated receptor delta (Homo sapiens) (UniProt Q03181); experiment: qHTS assay to identify small molecule antagonists of the peroxisome proliferator-activated receptor delta (PPARd) signaling pathway (AID 743215; active = well fitted inhibition curve with a large enough effect in the signal ratio in the repeat runs, not every such curve was filed as active; the % refers to the signal ratio;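 also: cells stimulated with agonist L165041 at 300 nM final during compound exposure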; also: potency is read from the fitted curve at half-maximal effect)
# In short: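 HEK293H UAS-bla, PPARd; agonist L165041 300 nM final with cpd in DMSO; 37 C 17 h; FRET substrate, RT 2 h; fluorescence intensity.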
# [19] = biological target: Bile acid receptor (Homo sapiens) (UniProt Q96RI1); experiment: qHTS assay to identify small molecule antagonists of the farnesoid-X-receptor (FXR) signaling pathway (AID 743217; active = well fitted inhibition curve with a large enough effect in the signal ratio in the repeat runs, not every such curve was filed as active; the % refers to the signal ratio; also: potency is read from the fitted curve at half-maximal effect)
# In short: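 GeneBLAzer FXR-UAS-bla HEK 293T, CDCA-stimulated (50 uM final). Compound treatment 16 h, 37 °C. Detection: beta-lactamase cleavage of B/G FRET substrate, fluorescence.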
# Retinoic acid receptor RXR-alpha (Homo sapiens), sequence (P19793 whole entry, looked up): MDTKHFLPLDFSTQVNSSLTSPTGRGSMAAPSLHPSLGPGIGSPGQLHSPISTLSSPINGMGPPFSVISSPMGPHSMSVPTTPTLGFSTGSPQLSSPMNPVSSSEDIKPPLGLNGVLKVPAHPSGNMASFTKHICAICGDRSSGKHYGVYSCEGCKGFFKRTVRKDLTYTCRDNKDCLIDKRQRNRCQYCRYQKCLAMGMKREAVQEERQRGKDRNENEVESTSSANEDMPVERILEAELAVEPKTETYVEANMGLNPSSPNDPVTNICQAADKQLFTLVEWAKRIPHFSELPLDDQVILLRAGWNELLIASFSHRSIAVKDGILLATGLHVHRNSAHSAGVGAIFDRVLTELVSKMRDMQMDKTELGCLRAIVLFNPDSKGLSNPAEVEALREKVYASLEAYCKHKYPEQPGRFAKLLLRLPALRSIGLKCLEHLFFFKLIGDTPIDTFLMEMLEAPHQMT
# Peroxisome proliferator-activated receptor delta (Homo sapiens), sequence (Q03181 whole entry, looked up): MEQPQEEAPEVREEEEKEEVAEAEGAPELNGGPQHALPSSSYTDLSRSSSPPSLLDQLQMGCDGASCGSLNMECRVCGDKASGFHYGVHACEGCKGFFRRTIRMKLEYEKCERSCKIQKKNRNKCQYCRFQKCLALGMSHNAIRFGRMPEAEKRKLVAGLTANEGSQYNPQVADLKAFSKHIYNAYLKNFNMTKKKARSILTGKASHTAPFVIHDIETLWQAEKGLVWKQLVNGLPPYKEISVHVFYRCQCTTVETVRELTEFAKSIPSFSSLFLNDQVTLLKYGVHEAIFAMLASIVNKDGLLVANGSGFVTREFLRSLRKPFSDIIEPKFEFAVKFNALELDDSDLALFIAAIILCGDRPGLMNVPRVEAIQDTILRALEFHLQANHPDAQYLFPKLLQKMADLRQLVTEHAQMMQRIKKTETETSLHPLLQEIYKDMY
# Bile acid receptor (Homo sapiens), sequence (Q96RI1 whole entry, looked up): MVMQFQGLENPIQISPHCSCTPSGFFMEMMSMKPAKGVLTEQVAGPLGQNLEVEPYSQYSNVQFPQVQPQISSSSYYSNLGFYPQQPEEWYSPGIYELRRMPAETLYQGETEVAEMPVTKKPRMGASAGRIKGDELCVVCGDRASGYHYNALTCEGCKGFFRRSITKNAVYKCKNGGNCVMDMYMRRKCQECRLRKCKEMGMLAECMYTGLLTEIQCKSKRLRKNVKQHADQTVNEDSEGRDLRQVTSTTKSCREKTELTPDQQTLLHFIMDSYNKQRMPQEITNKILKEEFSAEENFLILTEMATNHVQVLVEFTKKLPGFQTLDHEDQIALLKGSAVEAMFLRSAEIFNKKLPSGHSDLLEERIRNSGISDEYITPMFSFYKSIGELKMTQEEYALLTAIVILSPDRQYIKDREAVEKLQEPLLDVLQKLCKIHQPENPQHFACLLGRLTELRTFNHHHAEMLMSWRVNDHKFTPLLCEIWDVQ
# Vitamin D3 receptor (Homo sapiens), sequence (P11473 whole entry, looked up): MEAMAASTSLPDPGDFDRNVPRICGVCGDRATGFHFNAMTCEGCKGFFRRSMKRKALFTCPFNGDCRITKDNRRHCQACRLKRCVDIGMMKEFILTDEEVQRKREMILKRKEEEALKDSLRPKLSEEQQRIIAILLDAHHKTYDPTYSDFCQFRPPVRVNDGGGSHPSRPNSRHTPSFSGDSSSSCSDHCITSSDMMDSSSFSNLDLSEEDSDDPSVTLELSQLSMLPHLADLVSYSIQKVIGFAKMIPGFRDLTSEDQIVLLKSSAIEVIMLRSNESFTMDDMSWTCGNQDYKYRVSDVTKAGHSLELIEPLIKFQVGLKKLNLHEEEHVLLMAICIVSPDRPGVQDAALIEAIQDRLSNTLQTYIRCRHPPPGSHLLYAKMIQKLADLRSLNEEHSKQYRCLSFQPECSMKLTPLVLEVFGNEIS
SMILES,Potency [1],Potency [2],Potency [3],Potency [4],Potency [5],Potency [6],Potency [7],Potency [8],Potency [9],Potency [10],Potency [11],outcome [12],Potency [13],Potency [14],outcome [15],Potency [16],Potency [17],Potency [18],Potency [19]
c1ccc2cc3c(cc2c1)-c1cccc2cccc-3c12,inactive,inactive,inactive,inactive,inactive,inactive,inactive,inactive,inactive,inactive,,,,,,,,,
CN(C)C(=S)S,546 nM (active) and 5.49 µM (active),5.45 µM (active) and 7.76 µM (active),0.386 µM (active),612 nM (active) and 4.36 µM (active),50 µM (active) and 1.09 µM (active) and 9.77 µM (active),inactive,15.5 µM (active),inactive,6.11 µM (active),,inactive,,,,,,,,
BrC(Br)C(Br)(Br)Br,49.3 µM (active),39.1 µM (active),,inactive,,,inactive,inactive,,inactive,,inactive,inactive,inactive,,,,,
c1ccc2c(c1)[nH]c1cnccc12,inactive,inactive,inactive,inactive,inactive,inactive,inactive,inactive,inactive,inactive,,,,,inactive,,,,
Cc1c(Cl)c(=O)oc2cc(OP(=O)(OCCCl)OCCCl)ccc12,inactive,inactive,inactive,inactive,inactive,inactive,inactive,,inactive,inactive,,,,inactive,inactive,inactive,,,
CCOP(=O)(NC(C)C)Oc1ccc(SC)c(C)c1 (stereo unspecified),,,inactive,inactive,inactive,,inactive,,inactive,,,,,,,9.69 µM (active),,,
Cc1ccc(OP(=O)(Oc2ccccc2)Oc2ccccc2)cc1,inactive,inactive,inactive,inactive,inactive,inactive,inactive,,inactive,inactive,inactive,inactive,,inactive,,,inactive,inactive,
O=[N+]([O-])c1cc(C(F)(F)F)c(Cl)c([N+](=O)[O-])c1Cl,11 µM (active),7.76 µM (active),7.76 µM (active),38.9 µM (active),12.3 µM (active),21.9 µM (active),54.9 µM (active),,27.3 µM (active),,,,,,,6.11 µM (active),,,
CCCN(CCC)c1c([N+](=O)[O-])cc(S(N)(=O)=O)cc1[N+](=O)[O-],20.8 µM (active),37 µM (active),,52.2 µM (active),52.2 µM (active),11.7 µM (active),52.2 µM (active),,54.5 µM (active),43.6 µM (active),,,,,,,,58.6 µM (active),58.6 µM (active)
Clc1ccc(C(c2ccc(Cl)cc2)C(Cl)(Cl)Cl)cc1,49.3 µM (active) and 38.9 µM (active),inactive,inactive,inactive,55.3 µM (active) and 43.6 µM (active) and inactive,inactive,55.3 µM (active),,61.6 µM (active) and inactive,34.9 µM (active) and 38.9 µM (active),inactive,inactive,inactive,,,,inactive,inactive,
O=S(=O)(c1ccc(Cl)cc1)c1ccc(Cl)cc1,,,,inactive,,inactive,inactive,,inactive,inactive,,,inactive,,,,,,
CC(C)[C@H](C(=O)O[C@H](C#N)c1cccc(Oc2ccccc2)c1)c1ccc(Cl)cc1,inactive,inactive,,inactive,,inactive,inactive,,inactive,inactive,,,,,,,inactive,,
CCC[CH2][Sn]([CH2]CCC)([CH2]CCC)[O]C(=O)c1ccccc1,0.616 µM (active),1.38 µM (active),0.616 µM (active),2.45 µM (active),0.692 µM (active),1.95 µM (active),0.436 µM (active),,0.686 µM (active),1.23 µM (active),,,,,,,,,
C[C@H]1O[C@@H](O[C@H]2[C@@H](O)C[C@H](O[C@H]3[C@@H](O)C[C@H](O[C@H]4CC[C@@]5(C)[C@H](CC[C@@H]6[C@@H]5CC[C@]5(C)[C@@H](C7=CC(=O)OC7)CC[C@]65O)C4)O[C@@H]3C)O[C@@H]2C)C[C@H](O)[C@@H]1O,0.119 µM (active),19.6 nM (active) and 84.1 nM (active),0.0311 µM (active),0.0139 µM (active),15.6 nM (active) and 106 nM (active),8.8 nM (active) and 84.9 nM (active),0.124 µM (active),,inactive,,,inactive,,,,5.48 µM (active) and 16.8 µM (active),,,
CCCOCC(=Nc1ccc(Cl)cc1C(F)(F)F)n1ccnc1,13.8 µM (active),21.9 µM (active),17.4 µM (active),21.9 µM (active),7.76 µM (active),12.3 µM (active),30.9 µM (active),,61.1 µM (active),,,,34.6 µM (active),,inactive,,,,
CCC(C)(C)C(=O)OC1=C(c2ccc(Cl)cc2Cl)C(=O)OC12CCCCC2,inactive,inactive,inactive,inactive,inactive,inactive,inactive,,,inactive,,inactive,,,inactive,inactive,inactive,inactive,
CC(C)[C@H](C(=O)OC(C#N)c1cccc(Oc2ccccc2)c1)c1ccc(OC(F)F)cc1 (stereo partly specified),inactive,inactive,,inactive,inactive,inactive,inactive,,inactive,inactive,,inactive,,,inactive,,,,
